NS1 function inh: inhibitors of influenza NS1 protein function. Potency, µM (highest dose often 46.1 µM). actives 0.4% (n = 270,000); calls by dose curve; further: actives are rising curves; nearly all actives have a fitted effect of over 50% in size
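In this qHTS, NS1 from influenza A is expressed in budding yeast, where it slows growth. Cells are switched from glucose to 2% galactose medium (pH 6.0, -URA), treated with compound, and growth recovery is read at OD600.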
Tb PYK inh: T. brucei pyruvate kinase inhibition | actives 0.12% (n = 410,000) | Potency, µM (doses to about 76.8 µM), most hits filed as inhibitors | AID 624173 | Q57TT1 | TbPYK enzyme, Kinase-Glo Plus ATP luminescence, 45 min; further: nearly all actives have a fitted effect of over 50% in size
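Enzyme and substrate buffer are dispensed first and compound is pin-transferred. ADP at 130 uM final then starts the reaction, which runs 45 min at room temperature. Detection reagent is added for 10 min before luminescence is imaged.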
Sm TGR block: S. mansoni TGR enzyme inhibition; AID 485364; actives 3% (n = 360,000); purified TGR, DTNB reduction, TNB absorbance 405 nm; Potency, µM (series often up to 114 µM), hits mostly inhibitors; further: nearly all actives have a fitted effect of over 60% in size
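First, TGR (20 nM dispensed) and NADPH were mixed with compound. Second, a 15 min room-temperature incubation followed. Third, further NADPH and then DTNB were added to start the reaction. Finally, TNB absorbance was monitored kinetically.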
LmPK inhibitor: LmPK (Leishmania mexicana) enzyme inhibition; Q27686; purified LmPK, Kinase-Glo ATP luminescence, 1 h; Potency, µM (doses to about 57.5 µM), usual class: inhibitors; actives 0.37% (n = 290,000)
Target sequence (Q27686 whole entry, looked up): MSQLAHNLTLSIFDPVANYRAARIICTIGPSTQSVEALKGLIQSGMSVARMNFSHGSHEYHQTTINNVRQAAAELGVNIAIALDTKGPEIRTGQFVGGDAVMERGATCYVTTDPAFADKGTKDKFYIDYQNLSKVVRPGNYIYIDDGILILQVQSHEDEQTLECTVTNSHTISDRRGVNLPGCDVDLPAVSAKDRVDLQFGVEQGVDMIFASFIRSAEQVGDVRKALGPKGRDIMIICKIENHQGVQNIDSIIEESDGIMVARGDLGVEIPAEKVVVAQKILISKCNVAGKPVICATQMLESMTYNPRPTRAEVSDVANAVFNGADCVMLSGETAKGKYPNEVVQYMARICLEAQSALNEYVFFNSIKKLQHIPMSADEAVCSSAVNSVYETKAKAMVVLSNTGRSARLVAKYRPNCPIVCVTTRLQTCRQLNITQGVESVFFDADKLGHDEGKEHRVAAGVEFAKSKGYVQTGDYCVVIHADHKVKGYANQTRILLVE
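In 50 mM imidazole pH 7.2 with 7 mM MgCl2, LmPK (0.1 nM) turned over PEP (0.5 mM) and ADP (0.1 mM) for 1 h at room temperature. Luciferase read-out of ATP.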
Giardia FBPA inh: blocks Giardia fructose-bisphosphate aldolase activity; A8B2U2; purified Giardia FBPA; Potency, µM (doses to about 59.6 µM), most hits filed as inhibitors; actives 0.71% (n = 290,000); AID 2451; further: nearly all actives have a fitted effect of over 55% in size
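40 nM FBPA preincubated 10 min at RT with compound (up to 57.5 uM final), then substrate plus GAPDH/TPI/NAD/arsenate coupling and diaphorase/resazurin added. Fluorescence read after 20 min at RT, 525/598 nm.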
RE007 growth inh: less growth of the S. pombe RE007 Vpr strain | S. pombe RE007 Vpr strain, BacTiter-Glo ATP luminescence, 24 h | actives 0.21% (n = 360,000) | Potency, µM (titrated, usually from 92.2 µM), hits mostly inhibitors | AID 651644; active means well fitted falling curve with a large enough effect; inconclusive means small, poorly fitted or top-dose-only effect; inactive means no such curve, though single readings can be large or run the other way; further: nearly all actives have a fitted effect of over 50% in size
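Fission yeast RE007 carrying one integrated HIV-1 vpr copy, seeded at OD 0.01 in PMG+AL medium with 23 nL pinned compound. Grown 24 h at 30 degrees; viability read by BacTiter-Glo luminescence after 5 min.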
A number is an active result; – = inactive; ? = inconclusive; · = not tested or not shown; [ ] = remark or other dose. Most compounds without a hit are left out; they make up all but 3.5% or so of the library. Unless noted, the call rests on the fitted dose curve; in most records, active means well fitted curve in the direction sought with a large enough effect; inconclusive means small, poorly fitted or top-dose-only effect, or another doubt; inactive means no such curve, though single readings can be large; an effect the other way counts as inactive or inconclusive.

SMILES | NS1 function inh | Tb PYK inh | Sm TGR block | LmPK inhibitor | Giardia FBPA inh | RE007 growth inh
O=C1NC(c2cccs2)Nc2sc3c(c21)CCCC3 (stereo not given) | – | ? | 28µM | – | ? | –
Cc1nnc2ccc(-c3ccc(NC(=O)c4ccco4)cc3)nn12 | · | – | 32µM | – | – | –
COc1cc2cc(CCCOC(=O)c3cc(OC)c(OC)c(OC)c3)oc(=O)c2cc1OC | · | – | · | · | · | –
Cc1ccc(S(=O)(=O)CCC(=O)Nc2ccccc2N2CCCC2)cc1 | · | – | – | · | · | –
S=c1[nH]nc(-c2ccccc2)n1C1C=CCCC1 (stereo not given) | – | 8.9µM | –[11.4 µM] | 2.5µM | – | –
COc1ccc(C(=O)Oc2cccc3cccnc23)cc1[N+](=O)[O-] | – | – | – | – | – | 63.1µM
Cc1cc(NC(=O)CCl)no1 | – | – | 8.9µM | – | – | –
CC(=O)Nc1nc2n(n1)C(c1ccc(Cl)cc1)C=C(C)N2 (stereo not given) | – | – | 14.1µM | – | – | –
CC1CN(C(=O)N2CCC(C(=O)NCc3ccccc3F)CC2)c2cc(Cl)ccc2O1 (stereo not given) | · | – | – | · | · | ·
CN(C)Cc1ccccc1-c1nccc(N(C)Cc2ccco2)n1 | · | · | · | · | – | ·
Cc1cc(=O)oc(C)c1C(=O)NCc1ccco1 | – | – | 45µM | – | – | –
COc1ccc2c(c1)CC/C(=C\Nc1ccc3c(c1)OCO3)C2=O | – | – | 6.3µM | – | 7.9µM | –
CCOC(=O)c1cccc(NC(=O)CCc2c(C)nn(-c3ccc(N4CCOCC4)nn3)c2C)c1 | · | – | – | · | · | ·
O=C(CC(=O)Nc1ccccc1[N+](=O)[O-])Nc1ccccc1[N+](=O)[O-] | – | – | 89µM | – | – | –
CN=C1C([N+](=O)[O-])=CC=C2C1=NC1(CCCCC1)N2O | – | – | ? | – | 5µM | –
CC(=O)NC1=C(N(C)C2CCS(=O)(=O)C2)C(=O)c2ccccc2C1=O (stereo not given) | – | – | ? | – | 0.13µM | –
O=C1NC(=S)NC(=O)C1=Cc1ccc(OCC(=O)N2CCCC2)cc1 | – | ? | 10µM | – | · | –
N#CC1=C2SCN(C3CCCCC3)CN2C(=O)CC1c1ccc(Br)cc1 (stereo not given) | · | ? | 10µM | · | · | ·
COC(=O)c1ccc(CSc2ccc3nnc(-c4cccc(F)c4)n3n2)o1 | – | ? | 25.1µM | – | – | –
Cc1cccc(C2=N/C(=C\c3cccnc3)C(=O)O2)c1 | – | – | – | – | – | –
c1cc2c(cc1C1=NNC(=NC3CC3)SC1)OCCO2 | · | ? | – | 11µM | – | ?
CN1CCc2cc(O)cc3c2C1Cc1ccc(O)c(O)c1-3 (stereo not given) | – | · | · | · | 14.1µM | ·
Cc1ccc2c(c1)c1ccc3c(c1n2C)C(=O)C=CC3=O | – | ? | 2.51µM | ? | ? | –
COc1ccc(-c2csc(NC(=O)C3=COCCO3)n2)c(OC)c1 | · | – | – | · | · | ?
O=C(COc1ccc(F)cc1)N1CCCCCCC1 | – | – | – | – | – | –
SMILES | NS1 function inh | Tb PYK inh | Sm TGR block | LmPK inhibitor | Giardia FBPA inh | RE007 growth inh
Cc1cccc(C(=O)NCC(c2ccc3c(c2)OCO3)N2CCOCC2)c1 (stereo not given) | · | – | 25.1µM | · | · | ·
O=C1C(Cl)=C(N2CCN(c3ccccc3[N+](=O)[O-])CC2)C(=O)c2ccccc21 | – | – | 1.6µM | – | ? | –
O=C(O)c1nc(=O)[nH]c(=O)[nH]1 | · | – | · | · | · | ·
CCN(c1ccccc1)S(=O)(=O)c1cc(-c2onc(C)c2C)ccc1OC | · | – | – | · | · | ·
CCOc1ccc(N(CC)S(=O)(=O)c2cc(Br)cc3c2N(C(C)=O)C(C)C3)cc1 (stereo not given) | · | – | – | · | · | ·
Brc1ccc(Cn2c(-c3ccc(Br)o3)nc3ccccc32)o1 | – | – | 22µM | – | – | –
Cc1oc(-c2ccccc2F)nc1CS(=O)(=O)CC(=O)NC1CCCC1 | – | – | 39.8µM | – | – | –
Cc1ccc2nc(C)cc(Cl)c2c1 | · | – | – | – | – | –
CCn1c(=O)cc(OCC(=O)N2CCN(c3cccc(Cl)c3)CC2)c2ccccc21 | · | – | – | · | · | ·
COc1cc2oc(=O)c(CC(=O)N3CCCCC3)c(C)c2cc1OC | · | – | – | · | · | ·
CC1CCCCC1N(C)C1CCN(C(=O)CNC(=O)/C=C/c2cccc(Cl)c2)CC1 (stereo not given) | – | – | 35µM | – | – | –
COc1ccc(-c2c(C)n([O-])c3c([n+]2=O)CCCC3)c(OC)c1 | – | – | – | – | – | –
CC1CCCCN1C(=O)CSc1nnc(-c2ccco2)n1CC1CCCO1 (stereo not given) | – | – | ? | – | – | –
Cc1ccc(C)c2c1c1ccccc1n2C | – | – | – | – | – | –
O=C(c1ccco1)N1CCN(C(=O)C(Cc2ccccc2)NS(=O)(=O)c2cccs2)CC1 (stereo not given) | – | ? | 25µM | – | –[12.9 µM] | –
COc1ccc(-c2cc3nc4n(c(=O)c3s2)CCCCC4)cc1 | – | – | – | – | – | –
COc1ccc(-c2nc(CS(=O)(=O)CC(=O)NC3CCCCCC3)c(C)o2)cc1 | – | – | ? | – | · | –
O=C(CCNc1cccc(F)c1)c1cccc([N+](=O)[O-])c1 | – | – | 0.28µM | – | – | ?
CCOC(=O)C1(CC)NC(c2ccco2)C2C(=O)N(c3ccc(C)cc3)C(=O)C21 (stereo not given) | – | – | 45µM | – | – | –
CCC(=O)Nc1nc(C)c(-c2csc(Nc3cccc(C(=O)O)c3)n2)s1 | · | – | – | – | ? | –
COc1cc2c(cc1OC)C(COc1ccc3c(C)cc(=O)oc3c1)N(C(=O)c1cc(Cl)ccc1OC)CC2 (stereo not given) | · | – | – | · | · | ·
COc1ccc(S(=O)(=O)NCCSCc2ccco2)cc1 | ? | – | 25.1µM | – | – | –
COc1ccc2c(c1)CC1(CN2C)C(=O)NC(=O)N(c2ccc(C)cc2)C1=O (stereo not given) | – | – | 50µM | – | ? | –
CCn1c(=S)sc2c(=O)n(-c3ccccc3)c(=S)[nH]c21 | · | – | 22.4µM | – | – | –
CN1CCCC(C(=O)c2ccc(Cl)cc2)C1 (stereo not given) | – | – | 35µM | – | – | –
SMILES | NS1 function inh | Tb PYK inh | Sm TGR block | LmPK inhibitor | Giardia FBPA inh | RE007 growth inh
Cc1nc(N2CCN(C(=O)c3ccco3)CC2)c2c3c(sc2n1)CC(C)CC3 (stereo not given) | – | – | – | – | – | –
Cc1csc(CNc2ncnc3ccc(-c4ccc5c(ccn5C)c4)cc23)c1 | · | · | – | · | · | ·
CSCC[C@H](NC(=O)[C@H](CC(C)C)NC(=O)[C@H](Cc1c[nH]c2ccccc12)NC(=O)[C@H](CCC(N)=O)NC(=O)[C@@H](NC(=O)[C@H](Cc1ccccc1)NC(=O)[C@H](CC(=O)O)NC(=O)[C@H](CCC(N)=O)NC(=O)[C@H](C)NC(=O)[C@H](CCCNC(=N)N)NC(=O)[C@H](CCCNC(=N)N)NC(=O)[C@H](CO)NC(=O)[C@H](CC(=O)O)NC(=O)[C@H](CC(C)C)NC(=O)[C@H](Cc1ccc(O)cc1)NC(=O)[C@H](CCCCN)NC(=O)[C@H](CO)NC(=O)[C@H](Cc1ccc(O)cc1)NC(=O)[C@H](CC(=O)O)NC(=O)[C@H](CO)NC(=O)[C@@H](NC(=O)[C@H](Cc1ccccc1)NC(=O)[C@@H](NC(=O)CNC(=O)[C@H](CCC(N)=O)NC(=O)[C@H](CO)NC(=O)[C@@H](N)Cc1cnc[nH]1)[C@@H](C)O)[C@@H](C)O)C(C)C)C(=O)N[C@@H](CC(N)=O)C(=O)N[C@H](C(=O)O)[C@@H](C)O | · | · | · | · | – | ·
O=C(NCc1cccnc1)C1c2ccccc2C(=O)N1Cc1ccco1 (stereo not given) | – | – | 35µM | – | – | –
CSc1nn(Cc2ccc(Br)cc2)c(N(C(C)=O)C(C)=O)c1S(=O)(=O)c1ccccc1 | · | – | – | · | · | ·
CC(C)CC(=O)/C(=C\c1ccc(Cl)cc1Cl)n1cncn1 | – | – | 22.4µM | – | – | ?

Source: PubChem BioAssay
